# According to PubChem BioAssay:
# Calls of active or inactive are those of the source. Unless noted, the rule behind the calls is not given here.
# How the values were obtained:
# [1] = A549 cell viability effects, profiling panel, calcein-AM fluorescence, 48 h, basal (AID 1162); settings: higher = more signal; note: test concentration not given here
# [2] = adipocyte viability effects, profiling panel, cell-based, 3T3-L1 adipocytes, calcein-AM fluorescence, 48 h, basal (AID 1163); settings: 3T3-L1 adipocytes viability, higher = more signal; note: test concentration not given here
# [3] = HepG2 cell viability effects, profiling panel, calcein-AM fluorescence, 48 h, basal (AID 1164); settings: higher = more signal; note: test concentration not given here
# [4] = MM1S cell viability effects, profiling panel, calcein-AM fluorescence, 48 h, basal (AID 1165); settings: higher = more signal;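 note: viability of MM1S multiple myeloma cells under basal unstimulated conditions; test concentration not given here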
# [5] = basal RPMI8226 viability, no added stimulus, profiling panel, cell-based, calcein-AM fluorescence, 48 h, PK04 Diversity Set (AID 1166); settings: RPMI8226 myeloma viability, higher = more signal;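 note: cells grown under basal conditions without added stimulus; test concentration not given here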
# [6] = basal HepG2 mitochondrial membrane potential changes, profiling panel, cell-based, JC-1 fluorescence, 24 h, 100 nL compound (AID 1167); settings: higher = more signal; note: test concentration not given here
# [7] = basal 3T3-L1 adipocyte mitochondrial potential changes, profiling panel, cell-based, JC-1 fluorescence, 3T3-L1 adipocytes, 24 h, 100 nL compound (AID 1168); settings: JC-1 mitochondrial fluorescence, higher = more signal, called active from +8 up or from −8 down; note: test concentration not given here
# [8] = basal RPMI8226 mitochondrial membrane potential changes, profiling panel, cell-based, JC-1 fluorescence, 24 h, 100 nL compound (AID 1169); settings: RPMI8226 myeloma, JC-1 mitochondrial potential fluorescence, higher = more signal; note: test concentration not given here
# [9] = basal MM1S mitochondrial membrane potential changes, profiling panel, cell-based, JC-1 fluorescence, 24 h, 100 nL compound (AID 1170); settings: higher = more signal; note: test concentration not given here
# [10] = A549 lung cancer cell viability effects, profiling panel, resazurin fluorescence, 24 h, PK04 Diversity Set (AID 1171); settings: higher = more signal, called active from +8 up or from −8 down; note: test concentration not given here
# [11] = HepG2 liver cancer cell viability effects, profiling panel, resazurin fluorescence, 24 h, PK04 Diversity Set (AID 1172); settings: higher = more signal; note: test concentration not given here
# [12] = basal S. cerevisiae growth modulation, no modifier, primary screen, OD600, strain BY4716, 24 h, basal condition (AID 1173); settings: OD600, 24 h, higher = more signal, called active from +8 up or from −8 down
# [13] = MM1S myeloma cell viability, profiling panel, resazurin fluorescence, basal, 24 h, PK04 Diversity Set (AID 1174); settings: higher = more signal, called active from +8 up or from −8 down;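 note: MM1S multiple myeloma cell line; test concentration not given here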
# [14] = target: Dihydroorotate dehydrogenase (quinone), mitochondrial (Plasmodium falciparum (isolate 3D7)) (UniProt Q08210); experiment: PfDHODH enzyme inhibitors, primary screen, biochemical, C-terminal His tag, absorbance 600 nm (AID 1175); settings: DCIP absorbance 600 nm, higher = more signal, called active from +8 up or from −8 down;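 note: recombinant parasite enzyme with a five histidine tag at its C terminus; test concentration not given here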
# [15] = P. aeruginosa biofilm formation inhibitors, primary screen, strain PAO1, LB-PBS medium, absorbance 600 nm (AID 1176); note: test concentration not given here; settings: P. aeruginosa PAO1 growth/biofilm, A600, 12 h; higher = more signal
# [16] = S. cerevisiae RM11-1a growth modifiers, primary screen, strain RM11-1a, OD600, basal, 24 h (AID 1177); settings: OD600, 24 h, higher = more signal, called active from +8 up or from −8 down;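 note: cultures grown under basal conditions with no added stressor; test concentration not given here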
# [17] = E. coli acrAB mutant growth effects, primary screen, E. coli filamentation inducers, strain DRC39, OD650, 24 h (AID 1178); settings: higher = more signal, called active from +8 up or from −8 down;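 note: growth measured as culture turbidity by optical density at 650 nm; test concentration not given here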
# [18] = E. coli acrAB mutant growth effects, primary screen, E. coli filamentation inducers, strain DRC39, OD650, 48 h (AID 1179);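 note: screen aims at cell division blockers that make cells filament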; settings: E. coli DRC39 delta-acrAB growth, higher = more signal, called active from +8 up or from −8 down
# [19] = RPMI8226 myeloma cell viability, profiling panel, resazurin fluorescence, basal, 24 h, PK04 Diversity Set (AID 1180); settings: higher = more signal;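 note: RPMI8826 multiple myeloma cell line at 5000 cells per well; test concentration not given here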
# [20] = target: E3 ubiquitin-protein ligase XIAP (Homo sapiens) (UniProt P98170); experiment: XIAP binders, primary screen, biophysical, small-molecule microarray, fluorescence 635 nm (AID 1181); settings: small-molecule microarray binding, higher = more signal;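 note: score merges 667 nm emission and signal to noise over triplicate slides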
# E3 ubiquitin-protein ligase XIAP (Homo sapiens), sequence (P98170 whole entry, looked up): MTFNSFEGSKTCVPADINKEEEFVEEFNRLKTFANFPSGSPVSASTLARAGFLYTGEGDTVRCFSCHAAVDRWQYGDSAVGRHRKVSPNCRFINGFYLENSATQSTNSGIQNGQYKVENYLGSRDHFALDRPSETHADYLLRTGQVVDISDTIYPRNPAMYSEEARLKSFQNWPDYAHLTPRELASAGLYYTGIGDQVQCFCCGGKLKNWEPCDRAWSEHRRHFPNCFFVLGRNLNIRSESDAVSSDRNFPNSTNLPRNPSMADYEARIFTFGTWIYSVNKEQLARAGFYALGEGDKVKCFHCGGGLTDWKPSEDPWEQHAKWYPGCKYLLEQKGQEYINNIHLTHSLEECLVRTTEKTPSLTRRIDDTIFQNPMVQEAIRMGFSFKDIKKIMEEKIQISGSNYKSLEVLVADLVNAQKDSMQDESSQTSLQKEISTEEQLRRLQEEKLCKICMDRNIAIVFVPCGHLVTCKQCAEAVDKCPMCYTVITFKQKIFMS
# Dihydroorotate dehydrogenase (quinone), mitochondrial (Plasmodium falciparum (isolate 3D7)), sequence (Q08210 whole entry, looked up): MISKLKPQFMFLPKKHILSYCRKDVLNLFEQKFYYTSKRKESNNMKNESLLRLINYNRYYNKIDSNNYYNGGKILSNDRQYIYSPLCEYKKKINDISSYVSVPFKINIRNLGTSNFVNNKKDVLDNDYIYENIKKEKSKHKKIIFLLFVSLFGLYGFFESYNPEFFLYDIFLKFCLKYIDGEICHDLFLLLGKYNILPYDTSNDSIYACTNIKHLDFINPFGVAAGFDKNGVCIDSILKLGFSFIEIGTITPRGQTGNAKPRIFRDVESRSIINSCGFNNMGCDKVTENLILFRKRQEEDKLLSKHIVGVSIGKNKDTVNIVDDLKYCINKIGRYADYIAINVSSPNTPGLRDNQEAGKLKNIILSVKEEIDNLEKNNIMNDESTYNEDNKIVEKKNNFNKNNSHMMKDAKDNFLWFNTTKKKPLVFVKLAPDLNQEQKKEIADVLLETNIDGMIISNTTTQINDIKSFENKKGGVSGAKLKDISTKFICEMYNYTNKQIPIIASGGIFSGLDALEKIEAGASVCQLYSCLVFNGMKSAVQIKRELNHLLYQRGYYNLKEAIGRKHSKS
Compound,z-score [1],z-score [2],z-score [3],z-score [4],z-score [5],z-score [6],z-score [7],z-score [8],z-score [9],z-score [10],z-score [11],z-score [12],z-score [13],composite z-score [14],z-score [15],z-score [16],z-score [17],z-score [18],z-score [19],composite z-score [20]
COCCOC(=O)N1C(=O)[C@@]2(c3cc(C#CCCO)ccc31)[C@H](C(N)=O)[C@H]1C(=O)O[C@H](c3ccccc3)[C@H](c3ccccc3)N1[C@@H]2c1ccc(OCCO)cc1,0.518,0.0809,0.325,-0.971,-0.859,-1.78,0.959 (inactive),-0.505,-0.0622,-0.0958 (inactive),-0.639,1.21 (inactive),-0.479 (inactive),0.46 (inactive),1.56 (inactive),2.16 (inactive),-0.138 (inactive),0.386 (inactive),-0.621,0.409
Cc1ccc(S[C@]2(C(=O)NCc3ccccc3)CC(=O)N(Cc3cc(C(F)(F)F)cc(C(F)(F)F)c3)[C@@H]2c2ccc(CO)cc2I)cc1,0.666,0.336,-0.165,-1.87,-2.22,0.994,-0.00208 (inactive),-0.133,-0.713,0.772 (inactive),1.24,-3.9 (inactive),-2.82 (inactive),-0.459 (inactive),0.0214 (inactive),-0.741 (inactive),0.671 (inactive),0.602 (inactive),-1.17,-0.0622
[N-]=[N+]=Nc1ccccc1C[C@]1(C(=O)O)N=C(c2ccc(OCCCO)cc2)O[C@H]1c1ccccc1N=[N+]=[N-],-0.35,0.22,0.0698,-2.38,-1.43,-0.914,-0.424 (inactive),-0.739,0.51,-0.371 (inactive),0.675,-2.36 (inactive),-0.0953 (inactive),0.463 (inactive),1.13 (inactive),-0.296 (inactive),2.43 (inactive),0.76 (inactive),-0.215,-0.145
C[C@@H]1ON(c2ccc(I)cc2)[C@H](c2ccc(OC(=O)OC(C)(C)C)cc2)[C@H]1C(=O)N1C(=O)OC[C@H]1Cc1ccccc1,0.0132,1.06,1.61,-0.234,0.351,0.144,0.498 (inactive),-0.366,-1.81,1.33 (inactive),1.14,-1.24 (inactive),1.6 (inactive),-0.571 (inactive),0.294 (inactive),0.61 (inactive),1.81 (inactive),1.2 (inactive),1.87,-0.0448
CC1(C)C(=O)C(c2ccccc2)=C2CN3C(=O)N(CCc4ccccc4)C(=O)C3(Cc3ccc(C(F)(F)F)cc3)C=C21 (stereo not given),-0.902,-0.586,0.409,-1.49,-1.75,-2.08,-2 (inactive),-0.00804,-0.421,0.43 (inactive),-0.967,1.72 (inactive),-1.33 (inactive),0.46 (inactive),0.0539 (inactive),1.9 (inactive),-1.01 (inactive),-0.756 (inactive),-1.03,0.0322
C=C(/C(=C/C[C@H](OC(=O)c1ccncc1)c1ccccc1OCCO)c1cnc2ccccc2c1)C(C)C,0.0894,-0.253,-0.444,-1.26,-0.906,0.96,-0.482 (inactive),-0.331,-0.174,1.35 (inactive),0.495,-0.147 (inactive),-0.632 (inactive),-3.77 (inactive),1.07 (inactive),-0.07 (inactive),0.395 (inactive),0.313 (inactive),0.262,-0.0771
CCOC(=O)C1=CC[C@@H](c2ccccc2)N(S(=O)(=O)c2ccc(C)cc2)[C@H]1C=Cc1ccccc1,-0.959,-0.443,-0.599,-0.149,-1.44,2.91,-0.489 (inactive),0.0754,-1.42,2.28 (inactive),1.25,1.58 (inactive),-0.0664 (inactive),-0.382 (inactive),0.987 (inactive),0.65 (inactive),-0.923 (inactive),-0.706 (inactive),-1.42,-0.103
C=C(COC)C(=O)CC[C@H](OC(=O)c1cccnc1)c1ccc(CO)o1,-0.15,-0.266,-0.53,-0.401,-0.535,-0.981,-0.492 (inactive),0.541,-0.267,-0.452 (inactive),-0.655,-1.29 (inactive),-0.317 (inactive),-3.37 (inactive),0.142 (inactive),-0.663 (inactive),-0.659 (inactive),-0.649 (inactive),-0.732,0.0565
C=C(/C(=C/C[C@@H](OC(C)=O)c1ccc(CO)o1)c1cc(C(=O)OC)ccc1OC)C(C)C,1.62,-0.634,0.377,-0.998,0.0028,-0.241,-0.298 (inactive),-0.544,-1.2,-0.0571 (inactive),-0.0187,-0.367 (inactive),-0.912 (inactive),-0.805 (inactive),0.731 (inactive),0.4 (inactive),0.769 (inactive),0.533 (inactive),-0.0967,0.146
